The supplement of paper PMC9694430

system: LOC_OS01G10900-cb004; test: thermal shift delta Tm vs DMSO control; higher = stronger stabilization (binding); conditions: 12.5 µM; protein concentration 2 µM
Procedure, shortened: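 Compounds dissolved in DMSO were added to purified rice kinase domain constructs, which had been expressed in E. coli, for differential scanning fluorimetry. Each well held 19.5 μl of 2 μM kinase in 100 mM potassium phosphate pH 7.5, 150 mM NaCl, 10% glycerol and 5 × SYPRO Orange. Fluorescence was followed from 25°C to 95°C at a rate of 0.05°C/s. Shifts in Boltzmann-fitted melting temperature are triplicate means relative to DMSO-only protein.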

Row | Compound | thermal shift delta Tm [°C]
1 | N#C/C(=C(/N)Sc1ccc(N)cc1)c1ccccc1C(F)(F)F | 0.32
2 | COc1ccc(CC(=O)Nc2nc3c(s2)CCc2ccccc2-3)cc1OC | 0.85
3 | CCn1c(-c2nonc2N)nc2c(C#CC(C)(C)O)ncc(OC[C@H]3CCCNC3)c21 | 0.42
4 | Cn1cc(-c2ccc3nnc(Sc4ccc5ncccc5c4)n3n2)cn1 | 3.13
5 | CCc1nc(C(N)=O)c(Nc2ccc(N3CCC(N4CCN(C)CC4)CC3)c(OC)c2)nc1NC1CCOCC1 [Gilteritinib (ASP2215)] | 2.14
6 | CC(C)(CCCCCC(O)CCCCCC(C)(C)C(=O)O)C(=O)O | 0.09
7 | CCN1CCN(Cc2ccc(Nc3ncc(F)c(-c4cc(F)c5nc(C)n(C(C)C)c5c4)n3)nc2)CC1 | 4.97
8 | Cc1cnc(NC(=O)Nc2cc(Br)c(C)cc2OC[C@@H]2CNCCO2)cn1 | 0.37
9 | CCn1c(=O)c(-c2ccc(Cl)cc2Cl)cc2cnc(Nc3ccc(N4CCNCC4)c(F)c3)nc21 | 7.68
10 | C=CC(=O)Nc1cccc(Oc2nc(Nc3ccc(N4CCN(C)CC4)cc3OC)ncc2Cl)c1 | 0.47
11 | CCS(=O)(=O)Nc1ccc2c(c1)/C(=C(/Nc1ccc(CN3CCCCC3)cc1)c1ccccc1)C(=O)N2 [Hesperadin] | 0.26
12 | COCCOc1cnc2ccn([C@H](C)c3nnc4c(F)cc(-c5cnn(C)c5)cn34)c(=O)c2c1 | 0.34
13 | COc1ccc(-c2cc3c(C)nc(N)nc3n([C@H]3CC[C@H](OCCO)CC3)c2=O)cn1 | 0.3
14 | CS(=O)(=O)c1ccc(-c2cnc(N)c(C(=O)Nc3ccccc3)n2)cc1 | 0.6
